Screens as filed in PubChem.
Only some compounds are listed: those with a hit (about 21% of all), similar ones and a draw of the others.
Pf growth 48h: inhibits P. falciparum growth in the first generation, 48 h; P. falciparum luciferase growth in erythrocytes, 48 h; Potency, µM (top dose mostly 28.7 µM), without a hit: at the top dose activity change, negative = inhibition, hits mostly inhibitors; 5.9% of 310,000 active; active = well fitted inhibition curve with a large enough effect; inconclusive = small, poorly fitted or top-dose-only effect, or another doubt; inactive = no such curve, though single readings can be large or run the other way; also: potency is read from the fitted curve at half-maximal effect; % is scaled to controls: 0 for no effect and ±100 for the full control effect
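First compound was added to culture medium, then infected red cells at 0.1% parasitemia and 2% hematocrit (final). After incubation at 37 C under 5% CO2, luciferase detection reagent was dispensed and light output recorded.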
Pf growth 96h: P. falciparum growth inhibition at 96 hour, primary screen for plastid delayed-death inhibitors; P. falciparum luciferase reporter growth, 96 h; Potency, µM (highest dose often 28.7 µM), inactives show top-dose activity change, negative = inhibition, most hits filed as inhibitors; 6.9% of 320,000 active; AID 504834; active = well fitted inhibition curve with a large enough effect; inconclusive = small, poorly fitted or top-dose-only effect, or another doubt; inactive = no such curve, though single readings can be large or run the other way; also: potency is read from the fitted curve at half-maximal effect; % is scaled to controls: 0 for no effect and ±100 for the full control effect
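P. falciparum expressing integrated firefly luciferase grown in erythrocytes (2% hematocrit, 0.05% parasitemia final) with compounds for 96 hours at 37 C, 5% CO2. Growth inhibition read as loss of luminescence after adding luciferase detection reagent.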
Cycloheximide cs: affects cycloheximide protein synthesis inhibition readout, counter-screen; cell reporter, cycloheximide protein synthesis inhibition counterscreen; max response, %; 12% of 300,000 active; in the data active = max response mostly above about 13%, no sharp cut-off; inactive = mostly below about 14%; also: read at 38.3 µM for the half of the compounds with a filed dose; 0% is about no effect
Shiga toxin inh: Shiga toxin inhibition | Vero cells, Shiga toxin protein synthesis inhibition reporter | inhibition, % at 38.7 µM | 9.2% of 290,000 active | AID 2315; in the data active = inhibition mostly above about 28%, no sharp cut-off; inactive = mostly below about 43%; also: 0% is about no effect
NS1 function inh: blocks influenza NS1 protein function; Potency, µM (series often up to 46.1 µM), without a hit: top-dose activity, positive = more growth; 0.4% of 270,000 active; AID 2326; also: potency is read from the fitted curve at half-maximal effect; actives are rising curves; nearly all actives have a fitted effect of over 50% in size
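S. cerevisiae expressing influenza A NS1, grown in glucose, washed, then diluted 1:100 into pH 6.0 -URA galactose medium with 23 nl compound. Growth recovery read as OD600; NS1-free strain serves as control.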
SARS PLP yeast: inhibitors of SARS-CoV papain-like protease in yeast | S. cerevisiae expressing SARS-CoV PLpro, growth rescue | 0.19% of 330,000 active | AID 485353 | Potency, µM (doses to about 32.9 µM), for inactives: at the top dose activity, positive = growth rescue, usual class: activators; also: potency is read from the fitted curve at half-maximal effect; 0% is about no effect; nearly all actives have a fitted effect of over 55% in size
* marks the source's active call; other numbers are inactive results; ? = inconclusive; · = no result shown; ! = not confirmed by another sample; [ ] = dose if it differs, or a comment. Unless noted, calls follow the shape of the full dose curve.

SMILES | Pf growth 48h | Pf growth 96h | Cycloheximide cs | Shiga toxin inh | NS1 function inh | SARS PLP yeast
CC(=O)Nc1cccc(NC(=O)c2cc(-c3cccnc3)nc3ccc(Cl)cc23)c1 | ? | 15% | -2 | -2 | 2% | 1%
CCCc1cc(=O)[nH]c(SCC(=O)NC(=O)NC2CCCC2)n1 | 10% | -2% | · | · | · | 5%
CCN(CC)CCNc1nc2nonc2nc1NCCN(CC)CC | 8.3µM* | 12µM* | -3 | 4 | 4% | 2%
CCC(=O)c1ccc(-c2ccccc2)cc1 | 60% | 80% | 29* | 34 | -4% | -4%
O=C1N(c2ccc(Cl)cc2)C(c2ccccc2)N2CCCN12 (centres undefined) | 6% | 29% | 0 | 9 | 5% | -5%
CCN(CC)CCCNc1nc(N)c([N+](=O)[O-])c(N2CCCCCC2)n1 | -6% | 2.9µM* | -4 | -17 | -5% | 12%
CN(C(=O)c1cccnc1)c1nc(-c2ccccc2)cs1 | -21% | 1% | 14 | 17 | -55% | -3%
CCCCN(C(=O)CC1CCCCC1)c1c(N)n(CC(C)C)c(=O)[nH]c1=O | ? | ? | · | · | · | 2%
CCOC(=O)CN1C(=O)S/C(=C/c2ccc(C)o2)C1=O | 18% | 10% | 24* | 46* | -20% | -3%
CCOC(=O)CNC(=O)/C=C/c1ccc2c(c1)OCO2 | 10% | ? | 18* | 29 | · | 0%
Cc1nn(Cc2ccccc2)c2c1C(c1cccc(Cl)c1)C(C#N)=C(N)O2 (centres undefined) | · | ? | -6 | -12 | 18% | 7%
C=CCNS(=O)(=O)CC12CCC(CC1=O)C2(C)C (centres undefined) | · | ? | -3 | -12 | 5% | 3%
Cc1ccc(NC(=O)c2cccs2)cc1NC(=O)c1ccc(F)cc1 | -7% | 10µM* | 5 | · | 7% | -4%
C/C(=N\OCC(=O)NC12CC3CC(CC(C3)C1)C2)c1cc2ccccc2o1 | -20% | ? | 18* | 6 | -20% | -72%
COc1ccc(Nc2oc(-c3ccc(Cl)cc3)nc2C#N)cc1 | 9% | 40% | 30* | 84* | -2% | 4%
COc1cccc(NC(=O)N2CCC3(CC2)OCCO3)c1 | 50% | ? | 31* | 61* | 9% | -17%
CC(=O)Oc1cc(OC(C)=O)c2c(=O)c(-c3ccc4c(c3)OCCCO4)c(C)oc2c1 | -29% | -9% | 8.3* | 16 | 2% | -4%
CC(C)(C)c1cc(/C=C2\NC(=O)NC2=O)cc(C(C)(C)C)c1O | ? | 200% | 25* | 30 | 2% | 0%
CCN1C(=O)[C@H]2[C@@H](c3ccc(-c4ccc(F)cc4)cc3)N[C@@](C)(C(=O)OC)[C@H]2C1=O | · | · | · | · | · | -20%
N#Cc1cc2cc3c(cc2nc1SCC(=O)N1CCCC1)OCCO3 | 63% | -1% | 19 | 51* | 9% | 1%
CC1CCCCC1NC(=O)c1c(O)nc2ccccn2c1=O (centres undefined) | 5.2µM* | 5.2µM* | · | · | · | -1%
CC(C)C(=O)N1CCN(c2ccc(NC(=S)NC(=O)c3cc4ccccc4o3)cc2)CC1 | 0% | 5.2µM* | 33* | 75* | 11% | 10%
S=C(Nc1ccc(Cc2ccncc2)cc1)Nc1cccc(Cl)c1 | 16% | 13µM* | 7 | 37 | -6% | -3%
C#CCOCCOCCOCCNc1nc(N2CCN(C(=O)[C@H]([C@@H](C)CC)n3cc([C@@H](N)Cc4ccc(O)cc4)nn3)CC2)nc(N2CCN(C(=O)[C@H]([C@@H](C)CC)n3cc([C@@H](N)CC(C)C)nn3)CC2)n1 | 1.9µM* | 1.5µM* | -5 | -4 | -5% | -1%
O=C(COc1ccc(S(=O)(=O)NC2CCCCC2)cc1)NC1CC1 | 24% | -2% | 1 | -16 | 4% | -3%
SMILES | Pf growth 48h | Pf growth 96h | Cycloheximide cs | Shiga toxin inh | NS1 function inh | SARS PLP yeast
CCN(C(=O)Cc1c(C(=O)O)[nH]c2ccccc12)c1cc(OC)ccc1OC | ? | 7.4µM* | -2 | 4 | -8% | ?
Cc1cc(N2C(=O)C(=O)/C(=C(/O)c3ccc(F)cc3)C2c2cccc(Br)c2)no1 (centres undefined) | 10% | -8% | 1 | -3 | 17% | 0%
O=C(O)COc1ccccc1C1C2C(=O)N(c3ccc(F)cc3)C(=O)C2ON1c1ccccc1 (centres undefined) | 22% | 2% | -1 | -32 | ? | 4%
COc1ccc2c(n1)Sc1nc3ccccc3nc1N2 | 181% | 157% | 56* | 75* | -36% | -5%
COc1ccc(CCNC(=O)COC(=O)c2cc(OC)c(OC)cc2OC)cc1 | ? | -64%[5.75 µM] | -4 | 2 | · | -3%
CC1Cc2ccccc2N1C(=O)CSc1nnc(-c2ccc(S(=O)(=O)N3CCCC3)cc2)o1 (centres undefined) | ? | -4% | -5 | -8 | 6% | -2%
COC(=O)c1cccnc1-n1c(=O)c2cccnc2n(Cc2cccc(OC)c2)c1=O | · | ? | -4 | -1 | -4% | 0%
CC(C)(C)c1ccc(C(=O)NC(=S)Nn2cnnc2)cc1 | 8% | ? | 19* | 120* | 18% | -13%
Cc1ccc(Cl)cc1-n1c(SCC(=O)NCCC2=CCCCC2)nc2n[nH]c(C)c2c1=N | ? | ? | 1 | -5 | 11% | -3%
COc1cc(OC)cc(C(=O)NC(C(=O)NNC(=O)c2ccc(C)cc2)C(C)C)c1 (centres undefined) | 22% | 21% | · | · | · | -7%
COc1ccc(CCC(=O)OCC(=O)Nc2ccccc2OC(F)F)cc1OC | 0% | 19% | 2 | -7 | -3% | -1%
CN(Cc1cn(C)c2ccccc12)C(=S)Nc1cc(F)cc(F)c1 | 12µM* | -11% | -3 | -5 | -5% | 10%
COc1ccccc1N1CCN(CC(=O)Nc2ccccc2C(=O)NC(C)c2ccccc2)CC1 (centres undefined) | 12µM* | ? | · | · | · | -5%
C=C(C)/C=N/NC(=S)Nc1ccc(S(=O)(=O)N2CCOCC2)cc1 | ? | ? | -1 | -1 | 5% | 3%
CC(=O)Nc1cccc(OCC(=O)NCCC2=CCCCC2)c1 | 29% | 18% | 23* | 29* | 5% | -4%
Cc1cc(NC(=O)C(C)SCC(=O)OCc2c(Cl)cccc2Cl)no1 (centres undefined) | -18% | ? | 10 | 11 | -20% | -13%
CC1(C)NS(=O)(=O)Oc2ccccc21 | 55% | 23% | -2 | -8 | 2% | 7%
CC(SCCc1ccccn1)C(=O)O (centres undefined) | · | 5% | 1 | -3 | 2% | 2%
O=C(CCNc1ccc(Cl)cc1)c1cccs1 | 43% | ? | 32* | 42* | 6% | 3%
CCOc1ccc(-c2c(=O)n(OCC)c3ccccc3[n+]2[O-])cc1 | · | 51% | 24* | 26 | -3% | -1%
Cc1nc(C(=O)NC2CCCCC2)sc1C1(C)CC(c2cccc([N+](=O)[O-])c2)=NO1 (centres undefined) | ? | ? | -3 | -3 | 2% | -1%
